About 83,000 compounds went through this panel and 20% of them were active in at least one assay; those are over-represented in the sample as a whole.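 Compound tested at a single concentration for 48 hours in 96-well plates; a percent growth value below 10 was scored as active.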 The source made the active and inactive calls.
What was measured:
Assay in all cases: NCI-60 one-dose screen, 48 h (100 = growth as untreated, 0 = no growth, -100 = all killed)
NCI-H23 lung = conditions: 10 µM unless noted
NCI-H226 lung = conditions: 10 µM unless noted
NCI-H322M lung = conditions: 10 µM unless noted
HOP-62 NSCLC = conditions: 10 µM unless noted
NCI-H460 lung = conditions: 10 µM unless noted
HOP-92 NSCLC = conditions: 10 µM
NCI-H522 lung = conditions: 10 µM unless noted
A549/ATCC NSCLC = conditions: 10 µM unless noted
786-0 renal = conditions: 10 µM unless noted
COLO 205 colon = conditions: 10 µM unless noted
DU-145 prostate = conditions: 10 µM unless noted
K-562 leukemia = conditions: 10 µM unless noted
MALME-3M melanoma = conditions: 10 µM unless noted
MDA-MB-231 breast = conditions: 10 µM unless noted
SF-268 CNS = conditions: 10 µM unless noted
SF-295 CNS = conditions: 10 µM unless noted
SF-539 CNS = conditions: 10 µM unless noted
UACC-257 melanoma = conditions: 10 µM unless noted

Measured: growth

CS(=O)(=O)Nc1cc(-c2ccc3ncc(C#N)c(NCc4ccccc4O)c3c2)cnc1Cl
inactive: NCI-H226 lung 16.9% | NCI-H322M lung 16.1% | NCI-H522 lung 12.8% | A549/ATCC NSCLC 15.8% | DU-145 prostate 19.2% | K-562 leukemia 22.3%
active: NCI-H23 lung -7.77% | HOP-62 NSCLC 3.57% | NCI-H460 lung 7.88% | HOP-92 NSCLC -10.8% | 786-0 renal 8.24% | COLO 205 colon 8.91% | MALME-3M melanoma -37.2% | MDA-MB-231 breast 6.73% | SF-268 CNS 6.44% | SF-295 CNS -14.4% | SF-539 CNS -14.5% | UACC-257 melanoma 6.3%

COc1ccc2c(c1)Oc1nc(N)c(C#N)c(N)c1C2Sc1ccc(C)cc1 (centres undefined)
inactive: NCI-H322M lung 51.9% | HOP-62 NSCLC 100% | A549/ATCC NSCLC 75.6% | SF-268 CNS 50% | SF-295 CNS 92.9%
active: NCI-H23 lung -19.3% | NCI-H226 lung -1.63% | NCI-H460 lung -37.6% | HOP-92 NSCLC -35.9% | NCI-H522 lung -51.5% | 786-0 renal -80.7% | COLO 205 colon -16.7% | DU-145 prostate -50% | K-562 leukemia 4.37% | MALME-3M melanoma -57% | MDA-MB-231 breast -77.1% | SF-539 CNS -34% | UACC-257 melanoma 9.55%

N#Cc1cccc(CN2CCC3=C(C2)C(=O)N(Cc2ccc(Cl)cc2)C2=NCCCN23)c1
active: COLO 205 colon -31% | SF-295 CNS 7.29%
inactive: NCI-H23 lung 28.4% | NCI-H226 lung 39.9% | NCI-H322M lung 48.8% | HOP-62 NSCLC 26% | NCI-H460 lung 18.9% | HOP-92 NSCLC 26.1% | NCI-H522 lung 14.4% | A549/ATCC NSCLC 29% | 786-0 renal 44.4% | DU-145 prostate 31.2% | K-562 leukemia 22.5% | MALME-3M melanoma 46.7% | MDA-MB-231 breast 32.6% | SF-268 CNS 37.1% | SF-539 CNS 40.5% | UACC-257 melanoma 13.8%

C#Cc1nc(/C=C/C(=O)c2nccn2C)cs1
active: NCI-H23 lung -69.3% | NCI-H226 lung 4.67% | HOP-62 NSCLC -44.9% | NCI-H460 lung -47.2% | HOP-92 NSCLC -71% | NCI-H522 lung -60.1% | A549/ATCC NSCLC -3.96% | 786-0 renal -65.9% | COLO 205 colon -30.6% | DU-145 prostate -45.6% | K-562 leukemia -16.8% | MALME-3M melanoma -75.6% | MDA-MB-231 breast -64.7% | SF-268 CNS -54.2% | SF-295 CNS -87.8% | SF-539 CNS -82.7% | UACC-257 melanoma -19%
inactive: NCI-H322M lung 28.5%

CCOc1ccccc1NC1=C(Cl)C(=O)c2nc(C)ccc2C1=O
inactive: NCI-H226 lung 17.6% | NCI-H322M lung 28.8% | HOP-62 NSCLC 84.3% | NCI-H460 lung 12.1% | A549/ATCC NSCLC 59.1% | COLO 205 colon 99.2% | SF-268 CNS 32.8% | SF-295 CNS 90.7%
active: NCI-H23 lung -67.8% | HOP-92 NSCLC -89.2% | NCI-H522 lung -43.5% | 786-0 renal -88.2% | DU-145 prostate -85% | K-562 leukemia 1.26% | MALME-3M melanoma -71.4% | MDA-MB-231 breast -63.6% | SF-539 CNS -37.3% | UACC-257 melanoma -88.3%

COc1c(N2CC3CCCNC3C2)c(F)cc2c(=O)c(C(=O)N/N=C/c3ccccc3)cn(C3CC3)c12 (centres undefined)
inactive: NCI-H23 lung 90.7% | NCI-H226 lung 103% | NCI-H322M lung 94% | HOP-62 NSCLC 96.6% | NCI-H460 lung 98.7% | HOP-92 NSCLC 75.3% | NCI-H522 lung 109% | A549/ATCC NSCLC 101% | 786-0 renal 66.6% | COLO 205 colon 97.5% | DU-145 prostate 104% | K-562 leukemia 54.1% | MALME-3M melanoma 94.1% | MDA-MB-231 breast 94.9% | SF-268 CNS 85.2% | SF-295 CNS 104% | SF-539 CNS 83.7% | UACC-257 melanoma 106%

CCC(CC)N1C(=O)/C(=c2\sc3n(c2=O)NC2C(N=3)N(CC)C(=O)N2CC)c2ccccc21 (centres undefined)
inactive: NCI-H23 lung 44.1% | NCI-H226 lung 79.1% | NCI-H322M lung 80.6% | HOP-62 NSCLC 73.2% | NCI-H460 lung 27.5% | HOP-92 NSCLC 120% | NCI-H522 lung 62.7% | A549/ATCC NSCLC 57.6% | 786-0 renal 72.7% | COLO 205 colon 37.8% | DU-145 prostate 52% | K-562 leukemia 26% | MALME-3M melanoma 65.2% | MDA-MB-231 breast 53.2% | SF-268 CNS 63.4% | SF-295 CNS 20.3% | SF-539 CNS 25.2% | UACC-257 melanoma 86.1%

COc1ccc(NC2=C(Cl)C(=O)c3nc(C)ccc3C2=O)cc1OC
active: K-562 leukemia 7.18%
inactive: NCI-H23 lung 59% | NCI-H226 lung 97.1% | NCI-H322M lung 99% | HOP-62 NSCLC 110% | NCI-H460 lung 100% | HOP-92 NSCLC 112% | NCI-H522 lung 78.8% | A549/ATCC NSCLC 107% | 786-0 renal 99% | COLO 205 colon 108% | DU-145 prostate 93% | MALME-3M melanoma 94.5% | MDA-MB-231 breast 73% | SF-268 CNS 84.7% | SF-295 CNS 104% | SF-539 CNS 103% | UACC-257 melanoma 91%
